One experiment relates to RXRa homodimer (NR concentration 180 nM). The experiment can be described thus: PBM binding z-score (relative to random genomic background probes); higher = stronger binding; sequences stand for … in GC…GCGATTGACAGCGTAGAATGAAGG
A digest of the protocol: (§1)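 Custom Agilent 4×180K protein-binding microarrays carried double-stranded probes, each with a 34-nt variable region. These regions held direct-repeat seeds, single-nucleotide variants, half-site ablations and random human genomic background sequences. Ligand-free nuclear receptor dimers were incubated on the arrays for 1 h, antibodies against each partner (one per run) detected binding, and scanned fluorescence was regression-normalized. Binding z-scores take the random background probes as reference.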
In the case of AATATTAGTTGAGACGAGGGCAACCGATAGGTTG, the PBM binding z-score came out at 0.883.

TCGAGTAGGTTAGGGTCATTCAGAATGGCGTCGA showed a PBM binding z-score of 4.66.

In turn, TAGCCTAGGTAATTCAGGGGCCAGTATAGAAAGC came in with a PBM binding z-score of -0.137.

Take CAAACTAGGTCAAGGTCGAAGTCGGTTTGTGCCA: the PBM binding z-score is 3.49.

In the case of AATACACGGTCATCGTAGGCCAGAGTACGCACAG, the PBM binding z-score amounted to 1.07.

With CGGACTAGGTCAAGGACAGTGAATCTCCGCACGC, the PBM binding z-score came out at 2.33.

In turn, CATACAGGGTCAGCTACGCCAGAGTAGGGACGGC gave a PBM binding z-score of 4.11.

AGAACGAGGGCGCGCTGAGTTGATAGCAGAGTAG came in with a PBM binding z-score of 0.444.

In turn, CGTCAAAGTTCAACTAGGGTAACGTAAAGCACGC registered a PBM binding z-score of 5.44.

In turn, GCTCGGAGGAAAAGGTCAGAGCTTTGTCCGTAGA returned a PBM binding z-score of 4.74.

For CCTTACGTGTCAAGGTTATAGCACGGGTGGTACG, the PBM binding z-score turned out to be 1.11.

CCTCCTAGGTCAATGGTCAGCTAAAGCAGCTCGC gave a PBM binding z-score of 2.16.

In the case of CCGACTGGGGCATAAAGGTTACCATACCATCCGG, the PBM binding z-score was determined as 1.63.

In turn, TCTGCTAGGTCAGTTGGTCAGCTACCGAGCTGCC gave a PBM binding z-score of 0.83.

GCTTGTAGATCAGGGTTAAGAAAGACTAAGCTAA returned a PBM binding z-score of 0.823.

TGATATAGGTAATACAGGTGAAAGTCGGCATCTA came in with a PBM binding z-score of 1.12.

With TCTTGTAGATCAGCATGTTAAGAAAGCTGGCCAA, the PBM binding z-score is -0.151.

Take CGAACTAGGTTATTGACAGGACAGTGAATAGTAA: the PBM binding z-score amounted to 0.57.

For the sequence ATCGAAAGGTCGACGAGGTGACTATACACCGTTT, the PBM binding z-score amounted to 5.08.

GCTGCTAGGTCAGGGTGGTCAGCTAACGGGTACG gave a PBM binding z-score of 1.41.

As for ACTAGCAGGCCCAGTTTGGGTCACTCAAACAAAG, the PBM binding z-score was found to be 0.398.

As for AGAATGAGGTTACCAAATATCAGGGAAACGCTTG, the PBM binding z-score is 2.52.

Regarding ACTCGGAGGACAAAGGTCAGAGCAACGCCAGTGA, the PBM binding z-score was determined as 5.09.

Sequence GCTGCTAGGTCAACTGATTGTCAGCTAAAGCTCG came in with a PBM binding z-score of 2.55.

The sequence GCGACTGGGGCAAAGCAAGTTACCATAAGGTTGG displayed a PBM binding z-score of 0.26.

The sequence AGAATGAGGTTAATAAGATCAGGGAATTGCGGTC yielded a PBM binding z-score of 1.82.

As for ATCCCTAGGTAAAGATAGTTCAGTGAATGCAAAT, the PBM binding z-score was 0.295.

With CTTCGGAGGACAGAAGGTCAGAGCTGTCCGCTTT, the PBM binding z-score was determined as 2.14.

In the case of CCAGACAGGTGTAAGGTAACTCAGTCTGGTACGC, the PBM binding z-score is -0.0847.

CAAACTAGGTCCAGGTCAAAGTCGGTTTGTGCCA: the PBM binding z-score came out at 2.37.

CCTAGTTGGTCGAGGTCACACACGCTATAGGTAC: the PBM binding z-score is 5.16.

As to TCTTGTTGATCAGCAGGTTAAGAAAGCTGGCCAA, the PBM binding z-score amounted to 0.257.

In the case of CGTCAAAGTTCAAGATAACGTAACAGAAAGCAGC, the PBM binding z-score worked out at 4.34.

For CAAACTAGGCCAAAGGTCAAAGTCGAGCCAACCA, the PBM binding z-score came out at 7.49.

Regarding TCTCGGAGGACACGAAAGGTCGGAGCTCGACATC, the PBM binding z-score stood at 1.66.

CGTCCAAGGTCTGCAGGTCAGTGAAAGCGACGTG returned a PBM binding z-score of 0.794.

Sequence CCAGACAGGTGGAAGGTAACTCAGTCTGGTACGC gave a PBM binding z-score of 0.236.

As to ACAGACAGGAGATGAAGGTAACTCAGGCTATCAT, the PBM binding z-score was -0.000835.

In turn, CCAGACAGGCGAAAGGTAACTCAGTCTGGTACGC gave a PBM binding z-score of 0.25.

On to CGTCCAAGGTCAATGCTAGGTCAGTGTAAGCATT, for which the PBM binding z-score was found to be 5.35.

The test system of another experiment is THRa:RXRa (NR concentration 90 nM, RXRa partner concentration 90 nM). The description is as above. A digest of the protocol:
as §1
Sequence AATATTAGTTGAGACGAGGGCAACCGATAGGTTG gave a PBM binding z-score of 2.64.

The sequence TCGAGTAGGTTAGGGTCATTCAGAATGGCGTCGA returned a PBM binding z-score of 3.83.

TAGCCTAGGTAATTCAGGGGCCAGTATAGAAAGC: the PBM binding z-score is 0.54.

CAAACTAGGTCAAGGTCGAAGTCGGTTTGTGCCA came in with a PBM binding z-score of 3.55.

Turning to AATACACGGTCATCGTAGGCCAGAGTACGCACAG, the PBM binding z-score was 2.15.

CGGACTAGGTCAAGGACAGTGAATCTCCGCACGC had a PBM binding z-score of 2.8.

On to CATACAGGGTCAGCTACGCCAGAGTAGGGACGGC, for which the PBM binding z-score was found to be 2.73.

AGAACGAGGGCGCGCTGAGTTGATAGCAGAGTAG displayed a PBM binding z-score of 0.45.

Sequence CGTCAAAGTTCAACTAGGGTAACGTAAAGCACGC displayed a PBM binding z-score of 5.14.

In turn, GCTCGGAGGAAAAGGTCAGAGCTTTGTCCGTAGA showed a PBM binding z-score of 2.22.

In the case of CCTTACGTGTCAAGGTTATAGCACGGGTGGTACG, the PBM binding z-score amounted to 1.57.

The sequence CCTCCTAGGTCAATGGTCAGCTAAAGCAGCTCGC showed a PBM binding z-score of 2.61.

CCGACTGGGGCATAAAGGTTACCATACCATCCGG showed a PBM binding z-score of 1.19.

TCTGCTAGGTCAGTTGGTCAGCTACCGAGCTGCC showed a PBM binding z-score of 1.22.

GCTTGTAGATCAGGGTTAAGAAAGACTAAGCTAA showed a PBM binding z-score of 0.939.

TGATATAGGTAATACAGGTGAAAGTCGGCATCTA displayed a PBM binding z-score of 0.952.

In the case of TCTTGTAGATCAGCATGTTAAGAAAGCTGGCCAA, the PBM binding z-score was -0.548.

With CGAACTAGGTTATTGACAGGACAGTGAATAGTAA, the PBM binding z-score stood at 1.27.

On to ATCGAAAGGTCGACGAGGTGACTATACACCGTTT, for which the PBM binding z-score worked out at 3.95.

In turn, GCTGCTAGGTCAGGGTGGTCAGCTAACGGGTACG came in with a PBM binding z-score of 2.12.

ACTAGCAGGCCCAGTTTGGGTCACTCAAACAAAG had a PBM binding z-score of 1.72.

As for AGAATGAGGTTACCAAATATCAGGGAAACGCTTG, the PBM binding z-score was found to be 2.67.

On to ACTCGGAGGACAAAGGTCAGAGCAACGCCAGTGA, for which the PBM binding z-score came to 3.55.

For the sequence GCTGCTAGGTCAACTGATTGTCAGCTAAAGCTCG, the PBM binding z-score was 2.89.

Turning to GCGACTGGGGCAAAGCAAGTTACCATAAGGTTGG, the PBM binding z-score is 0.526.

The sequence AGAATGAGGTTAATAAGATCAGGGAATTGCGGTC yielded a PBM binding z-score of 2.04.

Turning to ATCCCTAGGTAAAGATAGTTCAGTGAATGCAAAT, the PBM binding z-score was determined as 0.844.

Regarding CTTCGGAGGACAGAAGGTCAGAGCTGTCCGCTTT, the PBM binding z-score was 2.31.

For the sequence CCAGACAGGTGTAAGGTAACTCAGTCTGGTACGC, the PBM binding z-score came to 1.59.

Sequence CAAACTAGGTCCAGGTCAAAGTCGGTTTGTGCCA gave a PBM binding z-score of 3.31.

Sequence CCTAGTTGGTCGAGGTCACACACGCTATAGGTAC showed a PBM binding z-score of 4.16.

The sequence TCTTGTTGATCAGCAGGTTAAGAAAGCTGGCCAA came in with a PBM binding z-score of 0.181.

Regarding CGTCAAAGTTCAAGATAACGTAACAGAAAGCAGC, the PBM binding z-score was determined as 1.72.

CAAACTAGGCCAAAGGTCAAAGTCGAGCCAACCA displayed a PBM binding z-score of 3.93.

On to TCTCGGAGGACACGAAAGGTCGGAGCTCGACATC, for which the PBM binding z-score was 2.7.

CGTCCAAGGTCTGCAGGTCAGTGAAAGCGACGTG: the PBM binding z-score was 1.12.

On to CCAGACAGGTGGAAGGTAACTCAGTCTGGTACGC, for which the PBM binding z-score is -0.18.

In the case of ACAGACAGGAGATGAAGGTAACTCAGGCTATCAT, the PBM binding z-score turned out to be 1.03.

In turn, CCAGACAGGCGAAAGGTAACTCAGTCTGGTACGC registered a PBM binding z-score of -0.18.

The sequence CGTCCAAGGTCAATGCTAGGTCAGTGTAAGCATT yielded a PBM binding z-score of 4.48.

Values taken from the supplement of paper PMC6555819.
